{"source": "PubChem BioAssay (NCATS)", "note": "Results filed as inconclusive are left out. Entries that show only a call come without a potency. Calls of active or inactive are those of the source. The call rests on the fitted dose curve; in most records, active means well fitted inhibition curve with a large enough effect; inconclusive means small, poorly fitted or top-dose-only effect; inactive means flat fitted curve, though single readings scatter.", "data": [{"system": "CRL-7250", "assay": "qHTS assay to identify novel small-molecules to repurpose for Merkel cell carcinoma treatment (AID 1296009); further: nearly all actives have a fitted effect of over 60% in size", "conditions": "MCC and control cell lines, CellTiter-Glo viability, 72 h; series mostly up to 92 µM", "procedure,_shortened": "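Luminescence from CellTiter-Glo, read 10 min after addition at room temperature, reported viability following a 72 hr, 37 degree celsius treatment with NPC or MIPE compounds in titration; values normalized to plate controls.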", "values": [{"smiles": "COc1cc(CCc2ccccc2)c(C(=O)O)c2c1CC(C(C)(C)O)O2", "note": "(centres undefined)", "Potency": "inactive"}, {"smiles": "CC(C)CC(=O)OC[C@@]1(O)C[C@@]23CC[C@H]4[C@@](C)(CCC[C@@]4(C)C(=O)O)[C@@H]2CC[C@@H]1C3", "Potency": "inactive"}, {"smiles": "OC/C=C/C=C/[C@H]1Cc2cc(O)cc(O)c2O1", "Potency": "inactive"}, {"smiles": "Cn1c2ccc(F)cc2c2c(C(=O)N3CCCC3)cn(-c3ccccc3)c(=O)c21", "Potency": "inactive"}]}]}
